Screening data: PubChem, University of Kansas High Throughput Screening Laboratory
Hits are enriched below; roughly 3.6% of the tested compounds scored in any of these assays.
Pf apPOL block: Pf-apPOL DNA polymerase inhibition; inhibition, % at 10 µM; actives 0.25% (n = 210,000); Recombinant Pf-apPOL, molecular beacon fluorescence, 1.5 h; AID 1794808
mHTT CaM bind: mHTT-calmodulin interaction abrogation | AID 1671202 | inhibition, % at 15 µM | AlphaScreen His-mHTT/GST-CaM binding, luminescence | actives 3.6% (n = 190,000);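 further: 0% = both proteins with DMSO and 100% = one protein alone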
* marks the source's active call; other numbers are inactive results; i = inactive; / = no result shown. No stated cut-off is given here; in the data, active means inhibition above about 50%; inactive means the rest.

SMILES	Pf apPOL block	mHTT CaM bind
CCCCNc1nc(SCC(=O)c2ccc(O)c(O)c2)nc2ccccc12	-5.4	64.0*
Cc1ccccc1C1=N/C(=C\c2cccn2C)C(=O)O1	4.8	19.0
O=C1S/C(=C\c2ccc(F)cc2)C(=O)N1CNc1ccccc1	-1.8	57.0*
COc1ncc(C(=O)Nc2ccc(F)c(F)c2)c(C)n1	-8.5	-1.1
Cc1ccc2nc(NC(=O)c3cc([N+](=O)[O-])ccc3Cl)sc2c1	-3.4	-2.0
O=C(Nc1nnc2ccccn12)c1ccc(F)cc1	-7.7	24.2
Cc1c(Cl)cccc1NC(=O)C(=O)NCC(O)c1ccccc1 (centres undefined)	-10.4	-4.6
C=CCNC(=S)N/N=C/c1ccc(OC)c(CSC2=NC3C=CC=CC3S2)c1 (centres undefined)	/	i
O=C(c1c[nH]c2ccccc12)N1CCC2(CC1)NC(=O)N(Cc1ccccc1)C2=O	1.9	62.1*
CNC(=O)N(O)C1N(C)C(=O)N(C(C)C)C1(C)C (centres undefined)	1.2	-2.0
OC(COc1ccc(F)cc1)CN1CCN(c2cccc(Cl)c2)CC1 (centres undefined)	-2.5	80.7*
CC(=Cc1ccccc1)C=C1SC(=S)N(C(Cc2ccccc2)C(=O)O)C1=O (centres undefined)	-135.0	85.3*
Cc1nc(Nc2ccc(F)cn2)sc1C(=O)N1CCN(C2CCCCC2)CC1	-0.1	25.7
Cc1ccc2c(Nc3ccc(F)c(Cl)c3)c(C(=O)N3CCOCC3)cnc2n1	-1.7	-0.1
COc1ccc(OC)c(C=C2Oc3cc(C)cc(O)c3C2=O)c1	3.3	4.5
Cc1cc(C)cc(NC(=O)N2CCC3(CC2)Nc2cc(F)ccc2-n2cccc23)c1	2.5	70.6*
Cc1nc(-c2cccnc2)nc2c1CCC(=O)N2CCN(C)C	-6.0	1.4
COc1ccc(/C=C2/C(=O)N(c3ccc(Cl)c(Cl)c3)N=C2C)cc1Br	1.4	0.0
COc1ccc(C2=NC3(CCCCC3)N(CC(=O)Nc3ccc(Cl)cc3)C2=O)cc1	-8.8	-6.4
COc1ccc(-c2c3c(=O)n(C)c(=O)n(C)c3cn2-c2ccccc2N)cc1	6.7	15.0
COc1cc2c(cc1OC)C(C1=NC(C)(C)Cc3ccccc31)=NC(C)(C)C2	-2.1	13.0
O=S(=O)(CCON=Cc1cccs1)c1ccc(Cl)cc1	-0.1	/
COc1ccc(-n2nc3c(c2NC(=O)/C=C/c2ccc(OC)c(OC)c2)CS(=O)(=O)C3)cc1	-1.8	13.0
CC1CCN(C(=O)C2c3ccccc3CCN2CC(=O)Nc2cc(F)ccc2Cl)CC1 (centres undefined)	10.1	4.0
COc1ccc(C2C=C(c3cccc(Br)c3)Nc3ncnn32)c(OC)c1 (centres undefined)	-8.5	45.0
SMILES	Pf apPOL block	mHTT CaM bind
COc1ccc(NC(=O)N2CCc3nc4cc(-c5ccccc5)[nH]n4c(=O)c3C2)c(OC)c1	-5.3	0.3
CC(O)c1nc2ccccc2n1Cc1ccccc1 (centres undefined)	-10.3	6.0
COc1cc(NC(=O)Cc2ccc(OC)c(OC)c2)c2ncccc2c1	-4.5	15.0
CSc1ncccc1C(=O)OCc1cc(-c2ccc3c(c2)OCCO3)on1	-0.8	-3.9
CCN1CCN(c2ccc(N3CCCC(C(=O)NCc4ccccc4OC)C3)nn2)CC1 (centres undefined)	-15.7	1.4
COc1cc(OC)cc(C2=NC3(CCCC3)N(C(=O)c3cc(OC)c(OC)c(OC)c3)C2=S)c1	-4.9	51.7*
COc1ccc(-c2csc(Nc3ncccc3C)n2)cc1C	4.6	26.0
COc1cc(OC)cc(C(=O)N2CCCC(C)(C(=O)NCc3cccc(F)c3)C2)c1 (centres undefined)	2.5	-4.5
CCOc1cccc2nnc(NC(=O)c3ccc(C)cc3)n12	31.0	50.9*
O=C(Nc1cccc(Cl)c1)c1cc(S(=O)(=O)NCCc2ccc(Cl)cc2)ccc1F	-7.9	80.0*
C#CCOc1ccc(/C=C2\C(=O)ON=C2C)cc1OC	-2.9	22.0
O=C1NC2(CCN(Cc3ccc(Cl)cc3)CC2)N=C1c1ccccc1	-3.0	55.5*
CC1(C)C2CCC1(C(=O)Nc1cccc(C(F)(F)F)c1)C(=O)C2=O (centres undefined)	0.2	24.0
Cc1cc(C)cc(C(=O)NCc2[nH]nc3ccccc23)c1	-1.8	-0.7
Cc1cccc(Nc2nc(-c3cccnc3)cs2)c1	-3.8	8.1
O=C(c1ccc(F)cc1)N1CCCC2(CC(c3cccnc3)=CO2)C1 (centres undefined)	0.4	27.7
CC(C)CCN1COc2ccc3c4c(oc3c2C1)C(=O)c1ccccc1C4=O	12.5	73.6*
N/C(=N\OCC(=O)N1CCOCC1)c1nonc1N	3.6	i
Cc1ccc(Nc2nc(-c3ccc(F)cc3)cs2)cc1C	-0.8	97.9*
O=[N+]([O-])c1ccc(O)c(C2Oc3ccccc3C3CC(c4cccs4)=NN32)c1 (centres undefined)	2.6	62.0*
Cc1ccc(CN2CCC(C(=O)N3CCN(c4ccccc4F)CC3)CC2)cc1	-4.3	16.4
Cc1csc(=Nc2ccccc2)n1CC(O)c1ccc([N+](=O)[O-])cc1 (centres undefined)	2.9	83.0*
O=C(CSc1nc2ccsc2c(=O)n1Cc1ccc(F)cc1)NC1CCCCC1	9.6	3.0
O=C(Nc1ccc2nc(-c3ccco3)c(-c3ccco3)nc2c1)N1CCOCC1	-5.1	75.7*
Cn1cnnc1C1CCCCN1C(=O)c1cc(-c2cccs2)[nH]n1 (centres undefined)	-0.8	-1.4
SMILES	Pf apPOL block	mHTT CaM bind
O=C(Nc1ccccc1)/C(=C\c1ccc2c(c1)OCO2)NC(=O)c1ccccc1Cl	-12.2	-1.0
COc1ccc2c(c1)c(CN1CCC(C(=O)NCc3ccco3)CC1)cn2C	-1.7	17.6
CCN1CCC2(CC1)N=C(c1ccc(C)cc1C)CC(c1cc(Cl)ccc1O)N2 (centres undefined)	0.7	89.6*
CCn1nnc2c(N3CCN(c4ccc([N+](=O)[O-])cc4)CC3)ncnc21	-1.8	-5.7
CCOC(=O)c1cc2sccc2[nH]1	-4.4	3.2
COc1cc(CNc2ccc3[nH]ncc3c2)c([N+](=O)[O-])cc1OC	6.9	58.1*
COc1c2c(c(Br)c([N+](=O)[O-])c1[N+](=O)[O-])OCCO2	/	-0.5
O=C(/C=C/c1ccco1)c1ccc(NC(=O)c2ccco2)cc1	-2.5	92.6*
COc1ccc(C2CC(C(F)(F)F)n3nc(C(=O)Nc4ccc(OC)c(OC)c4)cc3N2)cc1 (centres undefined)	-2.7	34.0
O=C(/C=C/c1ccccc1)Nc1c2c(nn1-c1cccc(Cl)c1)CSC2	-3.4	53.0*
CCOc1ccc(C(Nc2ccccn2)c2ccc3ccc(C)nc3c2O)cc1OC (centres undefined)	1.3	49.0
COCC(=O)Nc1ccc(Nc2ccccc2)cc1	-12.6	46.7
Cc1ccc2c(c1)/C(=C/c1ccc(Br)cc1)c1cccnc1-2	/	13.8
Cc1nc(N)sc1-c1csc(Nc2ccccn2)n1	-6.1	87.0*
CCOC(=O)CCC(=O)NCC1CCC(c2nc3ccccc3[nH]2)CC1 (centres undefined)	-7.2	-11.1
CCCC1CCC2(CCCN2CCOC(=O)Nc2cccc(Cl)c2)CC1 (centres undefined)	-7.1	95.4*
Cc1cc(=O)[nH]c(SCC(=O)c2ccc(O)c(O)c2)c1C#N	-3.7	13.0
CC(=O)Nc1ccccc1C(=O)C(=O)Nc1ccc(C(=O)N2CCC3(CC2)OCCO3)cc1	-8.4	35.0
O=[N+]([O-])c1c(Cl)cc(O)c2c1C1C=CCC1C(c1ccc(Br)cc1)N2 (centres undefined)	-3.9	98.0*
Nc1nc2n(n1)C(c1cccs1)CC(c1ccc(Cl)c(Cl)c1)N2 (centres undefined)	-8.1	83.6*
Brc1ccc2ncnc(N3CCCC3)c2c1	-2.5	-1.8
